# Screens deposited in PubChem BioAssay by several laboratories.
# Peg3 prom inh: Peg3 promoter-driven luciferase inhibitors, primary screen, cell-based, HeLa, luciferase luminescence; HeLa PEG-Prom luciferase reporter, overnight; inhibition, % at 20 µM; 360,000 compounds, 1.7% hits;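 active = inhibition of at least 50% at 20 µM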
# LGR2 antag: inhibitors of bursicon-induced LGR2 CRE-luciferase signal, primary screen, cell-based, HEK293, CRE-luciferase reporter, bursicon stimulation | Drosophila bursicon receptor LGR2 (rickets) | bursicon-stimulated, 4 h | inhibition, % at 9.99 µM | 380,000 compounds, 0.35% hits | AID 720647, 2013;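 active = drop in luminescence signal, shown as inhibition above about 50% in the replicate tests, limit read from the data, passing the limit was not always enough; inconclusive = probably only some replicates passing the limit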;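 note: agonist challenge used bursicon conditioned medium at about half maximal strength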
# KKLEB tox: cytotoxicity in KKLEB CF airway cells, primary screen, cytotoxicity control for CF NF-kB inhibitor project, cell-based, uHTS, fluorescence assay plates; KKLEB CF airway cells viability, ATPlite luminescence, overnight; hits give low values; cells stimulated with P. aeruginosa culture filtrate; activity change (cytotoxicity), % at 5 µM; 360,000 compounds, 0.36% hits; AID 602141, 2011;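 active = corrected activity change at or below -50% at 5 µM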
# Mdm2-MdmX inh: inhibitors of human Mdm2-MdmX association, primary screen, cell-based, luminescence, split luciferase, SaOS-2, uHTS. Protein Mdm4 (Homo sapiens) + E3 ubiquitin-protein ligase Mdm2 (Homo sapiens), …. AID 485346, 2010. inhibition, % at 8 µM. 330,000 compounds, 3% hits. SaOS-2 split-luciferase Mdm2/MdmX complementation;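 active = inhibition of at least 50% at 8 µM in the primary screen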
# HSP90 refold inh: HSP90 inhibitors, primary screen, cell lysate, luminescence; Heat shock protein HSP 90 (rabbit reticulocyte lysate; luciferase refolding); Rabbit reticulocyte lysate, luciferase refolding luminescence, 3 h; inhibition, % at 5.6 µM; 290,000 compounds, 0.91% hits; AID 1789, 2009;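 active = inhibition above the screen-wide mean plus 3 SD, computed separately per campaign, cut at about 16% in these data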;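 note: 0% = DMSO wells and 100% = 60 µM geldanamycin wells; inhibitors lower the luminescence because luciferase stays unfolded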
# CF NFkB inh: inhibitors of PAF-induced NF-kB signaling, primary screen, cell-based, GFP fluorescence, uHTS | KKLEB NF-kB-GFP reporter, GFP fluorescence overnight | inhibition, % at 5 µM | 360,000 compounds, 0.86% hits | AID 588850, 2011;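 active = at least 50% inhibition at 5 µM, scaled per plate between neutral and stimulator controls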;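 note: PAF is a Pseudomonas aeruginosa culture filtrate used as stimulus; plate controls were PAF-stimulated DMSO wells for no effect and unstimulated DMSO wells for full effect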
# Mdm2-MdmX conf: Mdm2-MdmX complex disruptors, retested hits, confirmation, luminescence, single concentration; shares compounds with Mdm2-MdmX inh; inhibition, % at 8 µM; Mdm2-MdmX binding, luminescent assay; 10,000 compounds, 55% hits; in the data active = inhibition above about 40%
# Full FLuc ctr: full-length luciferase signal inhibition, confirmation, counter-screen for Mdm2/MdmX interaction inhibitor project, cell-based, single concentration, SaOS-2; 6,200 compounds, 77% hits; SaOS-2 full-length luciferase counterscreen, luminescence; inhibition, % at 8 µM; shares compounds with Mdm2-MdmX inh; AID 504607, 2011;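 active = mean inhibition at 8 µM reaching about 37%, which flags the compound as non-specific, limit read from the data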;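 note: p53-null SaOS-2 cells with luciferase driven by a doxycycline-inducible promoter; compound on cells about two nights before reading with doxycycline added after day one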
# * = called active by the depositor; u = inconclusive; x = no result shown. Compounds with a hit are over-represented: about 3.6% of the library has one in this group of screens.
SMILES,Peg3 prom inh,LGR2 antag,KKLEB tox,Mdm2-MdmX inh,HSP90 refold inh,CF NFkB inh,Mdm2-MdmX conf,Full FLuc ctr
COc1ccc(CN2CCC(N(CCc3ccccc3)Cc3ccccc3)CC2)c(OC)c1,63*,31,-9,86*,5,26,31,x
CCN(CC)CCN1C(=O)c2ccccc2NC1c1cc(OC)c(OC)c(OC)c1 (stereo not drawn),31,-9,-3,-1,-2,0,x,x
Cc1cccc(/C(N)=N/OC(=O)c2ccoc2C)c1,-222,-47,-2,94*,6,-24,47*,167*
Cc1nnc2c3ccccc3c(-c3ccccc3)nn12,13,x,-6,64*,0,-54,28,x
O=C(C[C@H]1CC[C@@H]2[C@H](COC[C@H](O)CN2Cc2cc(F)ccc2F)O1)N1CCc2ccccc2C1,x,0,x,x,x,x,x,x
CC1CCCCN1C(=O)CSc1nc(C2CC2)nc2c1cnn2-c1ccccc1 (stereo not drawn),16,x,0,54*,1,9,9,x
COc1ccc2[nH]c3c(N4CCc5ccccc5C4)ncnc3c2c1,48,79*,-7,76*,-5,-23,50*,63*
CCN1C(=O)c2cccc3c(Cl)ccc1c23,15,2,-17,50*,2,1,-5,x
COc1ccccc1CNC(=O)C[C@H]1CC[C@@H]2[C@H](COC[C@@H](O)CN2Cc2cccc(-c3ccncc3)c2)O1,x,15,x,x,x,x,x,x
CC(/C=N/NC(=O)c1ccncc1)=C\c1ccccc1,-107,-46,5,-7,-4,-10,x,x
CCC(=O)NC(c1cc(Cl)c2cccnc2c1O)C1CC1 (stereo not drawn),36,20,-10,53*,x,2,47*,18
COCCNC(=O)C[C@@H]1C[C@@H]2c3cc(NC(=O)c4ccc5c(c4)OCO5)ccc3O[C@@H]2[C@H](CO)O1,x,-13,x,x,x,x,x,x
O=C(Nc1ccc(O)c2c(=O)cc(-c3ccccc3Cl)oc12)c1ccccc1Cl,-7,5,-2,-4,1,-9,x,x
CN1c2ccc(C3=CCCCC3)cc2[C@@H]2[C@@H](CCN2C(=O)C2CCC2)[C@H]1CO,x,9,x,x,x,x,x,x
O=C(CN1C(=O)CS/C1=C\c1nc(-c2ccc(Cl)cc2)cs1)Nc1cccnc1Cl,15,-24,2,79*,3,19,19,x
Cc1ccc(C(=O)O/N=C(\N)Cc2ccc([N+](=O)[O-])cc2)c(Cl)c1,-4,-26,6,90*,5,-5,60*,43*
COc1cccc(/C=N/NC(=O)C(=O)Nc2ccccc2OC(F)(F)C(F)F)c1O,49,17,-9,62*,-8,9,75*,22
Cc1cc(C)c2c(c1)/C(=C/C(=O)c1ccc(Br)s1)C(=O)N2,52*,x,-61*,96*,0,40,41*,87*
CCN(C[C@H]1N[C@@](Cc2ccccc2)(C(=O)OC)[C@H]2C(=O)N(Cc3ccccc3)C(=O)[C@@H]12)C(=O)Nc1ccc(Cl)cc1,-75,-41,0,66*,x,8,48*,56*
COc1ccc(-c2cc(-c3ccc(O)cc3)nc(N)c2C#N)cc1,-10,x,-7,62*,0,-10,24,x
CC[n+]1c(/C=C/c2c[nH]c3ccccc23)ccc2cc(C)ccc21,x,108*,x,72*,8,x,56*,73*
COc1ccc(/C=N/Nc2cc(C)nc(-n3nc(C)cc3C)n2)cc1,-16,-13,3,54*,0,4,40*,52*
Cc1c(/C(O)=C2\C(=O)C(=O)N(CCCN(C)C)C2c2ccco2)cnn1-c1ccccc1 (stereo not drawn),-4,33,2,x,x,-3,x,x
COC(=O)C[C@H]1CC[C@@H]2[C@@H](COc3ccc(NC(=O)Nc4ccc(C#N)cc4)cc3C(=O)N2C)O1,x,9,x,x,x,x,x,x
O=[N+]([O-])c1ccc(N2N=C(c3ccco3)CC2c2ccccc2)cc1 (stereo not drawn),16,13,-8,13,4,-8,x,x
SMILES,Peg3 prom inh,LGR2 antag,KKLEB tox,Mdm2-MdmX inh,HSP90 refold inh,CF NFkB inh,Mdm2-MdmX conf,Full FLuc ctr
CCCNC(=O)/C(C#N)=C1\N=C(NC(=O)c2cccs2)c2ccccc21,21,20,6,40,-1,-21,x,x
C=CCn1c(SCC(=O)Nc2cc(C)on2)nc2sc(C)c(C)c2c1=O,33,x,-27,51*,1,35,19,x
COc1ccc(NC(=O)CN(C)CC(=O)Nc2cccc(F)c2)cc1S(=O)(=O)N1CCCCC1,21,-5,-2,x,x,0,x,x
Cc1ccc(NC(=O)CSc2ncnc3ccccc23)cc1S(=O)(=O)N1CCCCC1,12,28,1,41,2,41,x,x
CS(=O)(=O)Nc1cccc(NC(=O)c2cccc3c(-c4cccc(C(N)=O)c4)coc23)c1,42,-17,-7,x,x,15,x,x
CCCNC(=O)c1ccccc1NS(=O)(=O)c1ccc(OC)c(OC)c1,14,x,-7,-4,0,-4,x,x
O=C(C[C@H]1C[C@@H]2c3cc(NS(=O)(=O)c4ccc(F)cc4)ccc3O[C@@H]2[C@H](CO)O1)NC1CCCC1,x,-6,x,x,x,x,x,x
O=S1(=O)CCN(Cc2csc(-c3cccs3)n2)CC1,-97,-18,0,14,5,-8,x,x
CCC(=O)N1CC2(C1)CN(C(C)=O)[C@H](CO)c1[nH]c3cc(OC)ccc3c12,x,7,x,x,x,x,x,x
O=C(c1ccco1)N1CCN(C(=O)c2cc(-c3ccncc3)nc3ccc(Br)cc23)CC1,26,x,-1,2,2,-16,x,x
CCN1C(=O)c2cccc3c(NC(=O)c4ccc(OC)c(OC)c4)ccc1c23,-13,-10,-18,54*,3,-26,24,x
CC1(C)CC2CC(C)(CN2C(=O)c2cc(-c3ccccc3O)on2)C1 (stereo not drawn),20,x,9,64*,2,2,36,67*
Cc1ccc(/C=N/NC(=O)c2ccncc2)s1,0,-1,8,0,-2,-6,x,x
COc1ccc2c3c([nH]c2c1)[C@@H](CO)N(C(C)=O)CC31CCN(S(=O)(=O)c2cccs2)CC1,x,-4,x,x,x,x,x,x
COc1ccc(NC(=O)Nc2ccc3c(c2)C(=O)N(C)C[C@H](OC)[C@@H](C)CN[C@H](C)CO3)cc1,x,-4,x,x,x,x,x,x
CN(CC(=O)Nc1cccc(F)c1)CC(=O)Nc1cccc(S(=O)(=O)N(C)c2ccccc2)c1,42,x,-4,x,x,-11,x,x
CCOC(=O)/C=C/C(=O)Nc1ccc(Oc2ccccc2)cc1,54*,102*,-5,56*,-4,-35,55*,24
